Experimental findings from PubChem BioAssay AID493162 (ICCB-Longwood Screening Facility, Harvard Medical School, 2011) are described below.

The campaign covered roughly 46,000 compounds. About 430 (0.93%) were called active. No stated cut-off is given here; in the data, active means normalized absorbance mostly below about 85% (no sharp cut-off); inactive means mostly above about 86%. The list comes from a sample in which actives are over-represented; it also holds similar structures and randomly drawn compounds.

This assay concerns Vaccinia virus DNA polymerase (E9) processive complex. Kind of assay: vaccinia E9 polymerase processive synthesis inhibitors, primary screen, biochemical, absorbance (AID 493162). To be noted: in vitro processive DNA synthesis, absorbance read-out; hits give low values; concentration not given here.
Take `O=C(NCCCN1CCOCC1)c1cc2c(s1)CCC2`: the normalized absorbance was 82.2% (inactive). The value for `Cn1c(C(=O)NC2CCCC2)cc2oc3ccccc3c21` was 104% (inactive); that for `Cc1c(CNCCC2=CCCCC2)c(C(=O)O)c(C)n1Cc1cccc(Cl)c1` was 92% (inactive).

As for `COc1ccc2nc(C(=O)N3CCN(C)CC3)sc2c1`, the normalized absorbance was 85.1% (inactive). The figure for `CC(=O)Nc1ccc2c(c1)CN(C1CCCCC1)CO2` is 89% (inactive); for `COCCn1cc(C(=O)NC2CCCCCC2)c2c3ccccc3n(C)c2c1=O` it is 102% (inactive); for `COc1ccc(-c2nnn(-c3cccc(C(F)(F)F)c3)c2N)cc1OC` it is 112% (inactive). The figure for `Fc1ccccc1Cn1cnc2ccccc21` is 100% (inactive). The figure for `CCCNS(=O)(=O)c1ccc2c(c1)oc(=O)n2CC(=O)OCC` is 99.1% (inactive); for `COC(=O)c1ccc(Cn2nc(C)c(Cl)c2C)cc1` it is 92.4% (inactive); for `CCOc1cc(/C=C2\SC(=S)N(C(C)C(=O)O)C2=O)ccc1O` (stereo not drawn) it is 99% (inactive). As for `CC1CCc2sc(NC(=O)Cc3ccccc3)c(C(N)=O)c2C1` (stereo not drawn), the normalized absorbance was 89.9% (inactive). The figure for `Cc1ccccc1Nc1nn2c(=O)c3ccc(C(=O)NCc4ccccc4Cl)cc3nc2s1` is 96.3% (inactive); for `Cc1ccc(/C=C/C(=O)NCC2CCCO2)o1` (stereo not drawn) it is 89.2% (inactive).

Turning to `CN(C(=O)COC(=O)c1cnc(Cl)c(Cl)c1)c1ccccc1`, the normalized absorbance was 101% (inactive). The figure for `O=C(COC(=O)c1n[nH]c2ccccc12)NC(c1ccccc1)c1ccccc1` is 98.6% (inactive); for `N#CCCn1c(=S)n(CCC#N)c2ccccc21` it is 106% (inactive). The value for `Cc1nc2ccc(S(=O)(=O)NC(CC(C)C)C(=O)NC3CCCCCC3)cc2s1` (stereo not drawn) was 103% (inactive); that for `CN(C)S(=O)(=O)n1cc(/C=C(\NC(=O)c2ccccc2)C(=O)NCc2ccco2)c2ccccc21` was 80.2% (inactive). The figure for `O=C1Cc2cc(S(=O)(=O)NCc3cccs3)ccc2N1` is 105% (inactive). Consider `Nc1[nH]c(=S)sc1C(=O)Nc1nccs1`, for which the normalized absorbance was 58.3% (active). The value for `COC(=O)CN1C(=O)c2cccnc2Oc2ccc(C)cc21` was 92% (inactive); that for `C/C(CCc1ccc2c(c1)OCO2)=N\N1C(=N)SC(C(=O)Nc2ccc(C(=O)O)cc2)CC1=O` (stereo not drawn) was 100% (inactive).

`CSc1ncc(Cl)c(C(=O)N2CCN(c3cccc(Cl)c3)CC2)n1`: the normalized absorbance was 95.5% (inactive). The figure for `CC12CCC3C(CCC4CCCCC43C)C1C/C(=C\c1ccc[nH]1)C2=O` (stereo not drawn) is 101% (inactive); for `O=c1c2ccccc2c(-c2ccccc2)nn1Cc1ccccc1` it is 99.7% (inactive); for `C=CCSc1nc2ccccc2[nH]1` it is 89.7% (active). Regarding `O=C(O)CC(c1ccccc1)n1cnnn1` (stereo not drawn), the normalized absorbance is 107% (inactive).

As for `O=C(COC(=O)c1ccc2ccccc2n1)Nc1ccc(Cl)c(C(F)(F)F)c1`, the normalized absorbance was 100% (inactive). The figure for `CCc1ccccc1N1CC(c2nc3ccccc3[nH]2)CC1=O` (stereo not drawn) is 90.4% (inactive); for `CCc1ccc(/C=C2\SC(=S)N(CCCC(=O)Nc3cccnc3)C2=O)cc1` it is 99.7% (inactive). The value for `O=c1c2cccc3c2c(nn1CN1CCCCC1)-c1ccccc1-3` was 76% (active). Turning to `CCCCN1N=C(C)CC1=O`, the normalized absorbance was 99.9% (inactive). `c1csc(Nc2nc3cc4c(cc3s2)OCO4)n1`: the normalized absorbance was 96.8% (inactive). On to `COC(=O)c1c(NC(NC(C)=O)(C(F)(F)F)C(F)(F)F)sc2c1CCN(C)C2`, for which the normalized absorbance is 99.8% (inactive). The figure for `O=C(NCCCN1CCCC1)c1cc(-c2ccncc2)nc2ccccc12` is 86.5% (inactive); for `Cc1cccc(-n2nc3c(c2NC(=O)/C=C\c2ccco2)CSC3)c1C` it is 85.2% (inactive); for `O=c1c(/C=N\O)coc2ccc(F)cc12` it is 79.3% (inactive). `O=C(N/C(=C/c1ccccc1)P(=O)(O)c1ccccc1)c1ccccc1`: the normalized absorbance is 98.3% (inactive). The value for `O=C(O)CCc1nc2cc(Cl)ccc2n(Cc2ccccc2)c1=O` was 98.8% (inactive); that for `O=C(OCC(=O)N1CCCCCC1)c1ccc(Cl)nc1` was 106% (inactive); that for `Cc1ccc(Nc2c(-c3c[nH]c4ccccc34)nc3c[n+](CC(N)=O)ccn23)cc1` was 95.2% (inactive). The figure for `C=CCSc1nc(N)cc(=O)[nH]1` is 101% (inactive); for `Cc1cc(Nc2ccc(Cl)cc2)n2c(nc3ccccc32)c1C#N` it is 100% (inactive); for `CN(C)c1nc(NCc2ccccc2)nc(Nc2ccc(OC(F)(F)F)cc2)n1` it is 100% (inactive). The value for `CCOC(=O)c1cc2ccccc2nc1C` was 99.8% (inactive); that for `CC(=O)n1c2ccccc2c2nc(C)sc21` was 45.9% (active). As to `CCOC(=O)CSc1nc2ccccc2n1C(=O)Oc1ccccc1`, the normalized absorbance is 95.5% (inactive). With `Cc1ccc(-c2cn3nc(N4CCC(C(=O)NCCCN5CCCCC5)CC4)sc3n2)cc1`, the normalized absorbance is 104% (inactive).

Consider `OC1CCN(c2ncc(C(F)(F)F)cc2Cl)CC1`, for which the normalized absorbance is 105% (inactive). The figure for `Clc1ccc2oc(-c3ccccc3)c/c(=N\c3nccs3)c2c1` is 99.8% (inactive); for `Cc1nc2cc(Cl)ccc2c(=O)n1-c1nc2ccccc2[nH]1` it is 103% (inactive); for `Cc1nc(N2CC(C)OC(C)C2)c2c3c(sc2n1)CCC3` (stereo not drawn) it is 100% (inactive).

`CC(C)NC(=O)Oc1noc2ccc(Cl)cc12`: the normalized absorbance was 99.1% (inactive).

As to `CN(C)CCN=c1cc(-c2ccccc2)oc2ccc(Cl)cc12`, the normalized absorbance is 25.3% (active). Turning to `Cn1c(NCc2ccccc2)nc2ccccc21`, the normalized absorbance is 101% (inactive).

Regarding `COc1ccc(C2C(C#N)=C(N)OC(C)=C2C(=O)OCc2ccccc2)cc1` (stereo not drawn), the normalized absorbance was 102% (inactive). The value for `Cc1ccc2c(Cl)c(C(=O)N(Cc3cccs3)C3CCS(=O)(=O)C3)sc2c1` (stereo not drawn) was 100% (inactive). The figure for `CCN(CC)c1ccc(C=Nc2cc(C)cc(C)c2)cc1` is 100% (inactive); for `Cc1ccc(NC(=O)/C=C/c2ccc(Br)o2)cc1` it is 100% (inactive); for `CS(=O)(=O)N1CCN=C1SCc1cccnc1` it is 66.5% (active).

With `CC(C)NC(=O)CN1C(=O)c2cccnc2Oc2ccccc21`, the normalized absorbance is 102% (inactive). The figure for `COC(=O)Nc1cn(Cc2ccccn2)c(=O)c2ccccc12` is 112% (inactive); for `Cc1ccc2nc(Cl)c3cc(C(=O)NCCN4CCN(C)CC4)sc3c2c1` it is 22.8% (active). The value for `O=C(NCCc1ccccc1)C(C(=O)c1ccccc1)n1ccccc1=O` (stereo not drawn) was 104% (inactive); that for `O=C1CN(C(=O)CCC(=O)c2ccc(F)cc2)c2ccccc2N1` was 101% (inactive). The value for `COc1ccc(C2=NS(=O)(=O)N(C)C(C(=O)N(C)Cc3ccccc3)=C2)cc1` was 86.6% (inactive).

For `O=C(OCC(=O)N1CCCC1)c1ccc(Oc2ccccc2)cc1`, the normalized absorbance was 94.5% (inactive).

As to `O=C(NCc1cccnc1)c1cc(-c2ccccn2)nc2ccccc12`, the normalized absorbance is 102% (inactive). The figure for `O=C1CC(c2ccc(Cl)cc2)Sc2nc3ccccc3n21` (stereo not drawn) is 100% (inactive); for `CC(O)CNC(=O)c1sc2ccccc2c1Cl` (stereo not drawn) it is 95.9% (inactive). The value for `CCC(=O)Oc1ccc(Br)cc1/C=C1\Sc2ccccc2C1=O` was 99.9% (inactive). On to `Cc1ccc2cccc(SCc3ccc(Br)cc3)c2n1`, for which the normalized absorbance is 99.8% (inactive).

As to `Cc1ccc2nc(Nc3ccccc3)cc(C)c2c1`, the normalized absorbance was 100% (inactive). Take `CCOC(=O)Cc1nc(N)ncc1C(=O)OCC`: the normalized absorbance was 101% (inactive). The value for `O=C(O)CCNC(=O)c1ccc2c(c1)OCCO2` was 102% (inactive). In the case of `O=C(CCNS(=O)(=O)c1ccc2[nH]c(=O)ccc2c1)NC1CCCC1`, the normalized absorbance is 103% (inactive). Consider `CNC(=O)CSc1nc2ccccc2[nH]1`, for which the normalized absorbance was 99.5% (inactive). The figure for `CC(C)N(C(=O)CSc1ncn[nH]1)c1ccccc1` is 95.7% (inactive). In the case of `Nc1ncnc2c1ncn2CCNCc1ccccc1`, the normalized absorbance is 103% (inactive).

As to `O=S(=O)(Cc1ccc(Cl)cc1)N1CCc2ccccc2C1`, the normalized absorbance was 107% (inactive). Consider `CC(C)(C)S(=O)(=O)c1cccs1`, for which the normalized absorbance is 90.5% (inactive). The value for `Cc1nc2ccccc2nc1SCC(=O)O` was 103% (inactive); that for `CC(=O)n1c(C=Nc2ccccc2)c(O)c2ccccc21` was 99.4% (inactive); that for `Cc1nc(C)nc(N(Cc2ccccc2)Cc2ccccc2)n1` was 94.7% (inactive).

Turning to `COc1cccc(C2=Nc3ccccc3C2=O)c1`, the normalized absorbance was 99.2% (inactive).

Take `CN1CCc2ccccc2C1Cc1ccccc1NS(=O)(=O)c1cccc(C(F)(F)F)c1` (stereo not drawn): the normalized absorbance was 97.1% (inactive). The figure for `CCOc1ccc(S(=O)(=O)N2CCC(C)CC2)cc1` is 99% (inactive).

Regarding `CC(C)CNS(=O)(=O)C1CCS(=O)(=O)C1` (stereo not drawn), the normalized absorbance is 102% (inactive). Take `Cc1ccc2nc(C)c3c(c2c1)N(c1ccccc1)CC3`: the normalized absorbance was 61.5% (active). Consider `O=c1[nH]c(-c2ccc(F)cc2)nc2ccccc12`, for which the normalized absorbance is 102% (inactive). The value for `Cc1ccc(-c2nc(C)sc2CC(=O)O)cc1` was 98.3% (inactive); that for `CC(=O)Nc1ccc(N2C(=O)C=CC2=O)cc1` was 124% (inactive).

With `O=C(O)c1ccc(NC(=O)C23CC4CC(CC(C4)C2)C3)cc1`, the normalized absorbance is 95.6% (inactive). The figure for `COc1ccc(NS(=O)(=O)c2ccc(Oc3c(C#N)cccc3C#N)cc2)cc1` is 104% (inactive). The figure for `O=C(CCc1nc(-c2ccccc2)no1)N1CCCCC1` is 94.1% (inactive); for `Cc1cc(C(=O)OCC(=O)N2CCc3ccccc3C2)c(C)o1` it is 103% (inactive); for `CCN(CC)c1ccc(N=Cc2cccs2)cc1` it is 99.2% (inactive).

Regarding `N#Cc1c(-c2cccs2)nc(SCC(=O)c2ccc(Br)cc2)[nH]c1=O`, the normalized absorbance was 68.9% (active).

As for `Clc1ccc(-c2ncc3ccccn23)c(Cl)c1`, the normalized absorbance was 101% (inactive). The figure for `CCNCC1Cc2ccccc2O1` (stereo not drawn) is 110% (inactive). Regarding `COc1ccccc1NC(=O)c1cccc(N2C(=O)C3CC=CCC3C2=O)c1` (stereo not drawn), the normalized absorbance was 89.3% (inactive). The figure for `CCN(CC)c1ccc(N=C2C(=C(C#N)C#N)c3ccccc3C2=C(C#N)C#N)cc1` is 99.9% (inactive); for `O=C(Nc1nc(-c2ccccc2)cs1)c1cccc(S(=O)(=O)N2CCCC2)c1` it is 111% (inactive).

Regarding `COc1ccc2c(C)cc(-n3nc(C)cc3C)nc2c1`, the normalized absorbance was 99% (inactive).

Regarding `O=C1/C(=C/c2ccc(N3CCOCC3)cc2)CCc2ccccc21`, the normalized absorbance was 100% (inactive).

`O=C(CSc1nc2ccc(N=Cc3cc(Br)ccc3O)cc2s1)Nc1ccccc1`: the normalized absorbance is 100% (inactive). With `COCc1cc(Cl)nc(-c2ccccc2)n1`, the normalized absorbance is 103% (inactive). The value for `COC(=O)c1coc(-c2ccccc2)n1` was 102% (inactive). As for `COc1cc2c3c(c1OC)C1(C=CC(=O)C=C1)CC3[N+](C)(C)CC2` (stereo not drawn), the normalized absorbance was 75.6% (inactive). The value for `Cc1cc(C)c(S(=O)(=O)N2CCOCC2)cc1C` was 105% (inactive). The value for `Cc1scc(-c2ccccc2)[n+]1C` was 97% (inactive); that for `Cn1nnnc1SCC(=O)Nc1nccs1` was 104% (inactive). The figure for `O=C1NC(=Nc2ccc(O)cc2)S/C1=C\c1ccc(Cl)cc1Cl` is 100% (inactive); for `CCOc1ncccc1C(=O)Nc1cccc(C(F)(F)F)c1` it is 102% (inactive).

For the compound `O=C(O)CSc1ccc(Br)c2cccc(Cl)c12`, the normalized absorbance is 81.7% (inactive). The figure for `CC(=O)Nc1ccc(C2N3CCCN23)cc1` (stereo not drawn) is 100% (inactive); for `CS(=O)(=O)c1nc2ccccc2[nH]1` it is 103% (inactive).
